Compound activity (PubChem)
NPR2 activator: GC-B (human) receptor activation; P20594; HEK293-GC-B cells, CNP EC30, cGMP TR-FRET; 0% at EC30 CNP, 100% saturating CNP; activation, % at 10 µM; 370,000 compounds, 0.11% hits; AID 1920062;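 active = activation at 10 µM reaching about 35% in either raw or pattern-adjusted values, limit read from the data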
NPR1 activator: GC-A (human) enzyme activation; HEK293 GC-A cells, cGMP TR-FRET, EC30 ANP; 0% at EC30 ANP, 100% saturating ANP; 370,000 compounds, 0.14% hits; AID 1671463; activation, % at 10 µM; in the data active = activation above about 40%
PLCb3 inh: inhibitors of human phospholipase C beta3 | AID 720704 | inhibition, % at 12.2 µM | Purified PLC-beta3, fluorogenic substrate, fluorescence | 370,000 compounds, 0.18% hits | Q01970; in the data active = inhibition above about 11%;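 also: 0% = median of compound wells on plate and 100% = full blocker control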
PLCg1 inh: blocks human PLC-gamma1 enzyme activity; P19174; purified PLC-gamma1, fluorogenic substrate, fluorescence; inhibition, % at 12.2 µM; 370,000 compounds, 0.84% hits; AID 720700; in the data active = inhibition above about 9.5%
An asterisk follows results filed as active. In the library only some 1.2% were active in any assay of this set; here they are far more common.

What do the screens show for `CCOC(=O)c1c(C)n(COCCO)c2ccc(O)cc12`?
NPR2 activator: 6.0; NPR1 activator: -0.2; PLCb3 inh: 3.4; PLCg1 inh: -2.1

How did COc1ccc(OCC(=O)N2CCN(C3CCC(c4ccccc4)CC3)CC2)cc1 (centres undefined) do in these assays?
NPR2 activator: -3.4; NPR1 activator: -0.6; PLCb3 inh: 2.5; PLCg1 inh: 4.6

Results for Clc1cccc(N2Cc3cc(-c4ccccc4)ccc3-n3nncc3C2)c1 ?
NPR2 activator: -4.0; NPR1 activator: 0.5; PLCb3 inh: -2.7; PLCg1 inh: 12.1*

How did CC(C)C12CN3CCN(CC(C3)/C1=N\O)C2 do in these assays?
NPR2 activator: 3.7; NPR1 activator: -1.5; PLCb3 inh: -0.2; PLCg1 inh: 1.3

Results for CCOC(=O)c1c(C)n(Cc2ccco2)c2ccc(O)cc12 ?
NPR2 activator: -2.2; NPR1 activator: 50.0*; PLCb3 inh: 2.4; PLCg1 inh: 3.8

Results for CCOC(=O)c1c(C)n(Cc2ccc(F)cc2)c2ccc(O)cc12 ?
NPR2 activator: 7.1; NPR1 activator: 67.4*; PLCb3 inh: -13.6; PLCg1 inh: -1.8

What do the screens show for `Brc1ccccc1`?
NPR2 activator: 2.7; NPR1 activator: 3.0; PLCb3 inh: 10.6*; PLCg1 inh: 7.9

What do the screens show for `C/C=C(\C)C(=O)N[C@@H](c1ccccc1)[C@@H](O)C(=O)O[C@H]1C[C@@]2(O)[C@@H](OC(=O)c3ccccc3)C3[C@](C)(C(=O)[C@H](OC(C)=O)C(=C1C)C2(C)C)[C@H](O)C[C@H]1OC[C@@]31OC(C)=O` (some centres undefined)?
NPR2 activator: 4.9; NPR1 activator: 0.2; PLCb3 inh: 7.5; PLCg1 inh: 2.6

What do the screens show for `CSc1ncc(/C=C2/C(=O)NC(=O)N(c3ccc(C)cc3)C2=O)cn1`?
NPR2 activator: 1.2; NPR1 activator: 1.9; PLCb3 inh: -1.9; PLCg1 inh: -2.0

Results for O=C(Cn1ncc2c3ccccc3n(Cc3ccccc3F)c2c1=O)N1CCC2(CC1)OCCO2 ?
NPR2 activator: 41.5*; NPR1 activator: 29.4; PLCb3 inh: -1.6; PLCg1 inh: 0.2

What do the screens show for `COc1ccc2c(c1)C1(C)CCN(C)CC(C1)C2O` (centres undefined)?
NPR2 activator: 0.7; NPR1 activator: -4.8; PLCb3 inh: 2.0; PLCg1 inh: 0.8

What do the screens show for `COc1ccc(-n2c(O)c(/C=C3\C=Nc4ccc(Br)cc43)c(=O)[nH]c2=O)c(OC)c1`?
NPR2 activator: 24.4; NPR1 activator: 31.2; PLCb3 inh: -7.5; PLCg1 inh: -2.7

What do the screens show for `Cc1ccc(N2C(=O)NC(=O)/C(=C/c3cnn(-c4ccc(C)cc4)c3)C2=O)cc1`?
NPR2 activator: 10.5; NPR1 activator: 56.6*; PLCb3 inh: -5.0; PLCg1 inh: 0.3

How did C=COCCn1c(C)c(C(C)=O)c2cc(O)ccc21 do in these assays?
NPR2 activator: -1.7; NPR1 activator: 24.5; PLCb3 inh: -3.8; PLCg1 inh: -1.0

Results for Clc1cccc(N2Cc3cc(N4CCOCC4)ccc3-n3nncc3C2)c1 ?
NPR2 activator: 3.7; NPR1 activator: -1.4; PLCb3 inh: -3.9; PLCg1 inh: -1.3

Results for O=C1NC(=O)C(=Cc2ccc(-c3cc(Cl)ccc3[N+](=O)[O-])o2)C(=O)N1 ?
NPR2 activator: 16.7; NPR1 activator: 49.9*; PLCb3 inh: -39.3; PLCg1 inh: -20.9

How did COc1cc(/C=C/c2nc3ccccc3c(=O)n2-c2cccc(O)c2)ccc1O do in these assays?
NPR2 activator: 48.8*; NPR1 activator: 23.9; PLCb3 inh: inactive; PLCg1 inh: -475.7

Results for CCN(CC)C(=O)c1ccc(NC(=O)c2c(C)noc2C)cc1 ?
NPR2 activator: 1.0; NPR1 activator: 0.3; PLCb3 inh: -1.4; PLCg1 inh: 0.7

Results for COc1ccc(-n2c(O)c(/C=C3\C=Nc4ccc(Br)cc43)c(=O)[nH]c2=O)cc1 ?
NPR2 activator: 29.6; NPR1 activator: 40.9*; PLCb3 inh: -10.7; PLCg1 inh: -1.5

Results for CCOC(=O)c1c(C)n(Cc2ccc3c(c2)OCO3)c2ccc(O)cc12 ?
NPR2 activator: 28.1; NPR1 activator: 78.9*; PLCb3 inh: -3.3; PLCg1 inh: 3.2

How did O=C1NC(=O)C(=Cc2ccc(-c3ccccc3[N+](=O)[O-])o2)C(=O)N1 do in these assays?
NPR2 activator: 13.1; NPR1 activator: 38.1; PLCb3 inh: -19.2; PLCg1 inh: -7.6

What do the screens show for `CC(C)(C)NC(=S)N1Cc2ccccc2-n2nncc2C1`?
NPR2 activator: 2.4; NPR1 activator: -0.9; PLCb3 inh: 2.3; PLCg1 inh: 12.6*
